From the supplement of paper PMC12669032
A number with no mark means an inactive call.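 The calls were made as follows: active = AUC reduced over 20% with Padj below 0.05 in at least 2 of 3 replicates; inactive = otherwise.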

test system: Bacteroides caccae; test: growth AUC relative to DMSO control (median of replicates) (fraction); higher = more growth (less inhibition), active = hit call of the paper; conditions: 20 µM; 24 h
Procedure, shortened: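 In round-bottom 96-well plates sealed with pierced gas-permeable seals, gut bacterial monocultures in mGAM were grown anaerobically at 37 °C from OD600 0.05 with 20 µM compound (1% DMSO). OD600 readings were taken hourly for 24 h, and the minimum OD was set to 0. Area under the growth curve was then normalised to the plate median of solvent-only wells, or to row and column medians on the industrial chemical plate. The value given is the median of three biological replicates grown on separate days.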

Row | Compound | growth AUC
1 | CC(C)(C)[C@@H](O)[C@@H](Cc1ccc(Cl)cc1)n1cncn1 (mixture of isomers) | 0.942
2 | COCC(=O)N(c1c(C)cccc1C)C(C)C(=O)O (stereo not given) | 0.998
3 | COC(=O)c1ccccc1S(=O)(=O)NC(=O)n1nc(OCC(C)O)n(C)c1=O (stereo not given) | 1
4 | CCOC(=O)Cc1[nH]nc2ccc(Cl)cc12 | 1.01
5 | CCCCCCCC/C=C\CCCCCCCC(N)=O | 0.999
6 | COC1CCC2(CC1)NC(=O)C(c1cc(C)ccc1C)=C2OC1OC(CO)C(O)C(O)C1O (stereo not given) | 0.946
7 | COC(=O)c1ccc(C(F)(F)F)nc1S(=O)(=O)[N-]C(=O)Nc1nc(OC)cc(OC)n1.[Na+] | 1.01
8 | COC1CCC2(CC1)NC(=O)C(c1cc(C)ccc1C)=C2O (stereo not given) | 0.974
9 | O=C(Nc1ccc(O)cc1-c1ccc(Cl)cc1)c1cccnc1Cl | 1.02
10 | Cc1nn(C)c(F)c1C(=O)Nc1ccccc1C(C)CC(C)C (stereo not given) | 0.97
11 | O=C(NCc1ncc(C(F)(F)F)cc1Cl)c1c(Cl)cccc1Cl | 0.973
12 | CC1COc2ccccc2N1C(=O)C(Cl)Cl (stereo not given) | 0.953
13 | CCc1cccc(C)c1NC(=O)C(=O)O | 1.01
14 | Cc1[nH]oc(=O)c1N=Nc1ccccc1Cl | 0.996
15 | COc1ccccc1C(=O)NS(=O)(=O)c1ccc(C(=O)NC2CC2)cc1 | 1.01
